# According to the supplement of paper PMC6555819:
# Test system: THRa:RXRa (NR concentration 90 nM, RXRa partner concentration 90 nM)
# Experiment: PBM binding z-score (relative to random genomic background probes); higher = stronger binding; sequences stand for … in GC…GCGATTGACAGCGTAGAATGAAGG
# In short: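 Antibodies against each partner of ligand-free nuclear receptor dimers (one per run) detected binding on custom Agilent 4×180K protein-binding microarrays after 1 h incubation. The double-stranded probes had 34-nt variable regions carrying direct-repeat seeds, single-nucleotide variants, half-site ablations and random human genomic background sequences. Binding z-scores, from regression-normalized fluorescence, use the random background probes as reference.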
row,Sequence,PBM binding z-score
1,CTCGAAATGTCGGTTGAGGTGAGTATACGGATAA,3.31
2,TAGCCTAGGTCATTCAGGGGCCAATATAGAAAGC,3.85
3,CGACCTAGGTCATCCAGGACAGTGAATACATTGA,4
4,GCTTGTAGATCAAGGTTGAGAAAGACTAAGCTAA,-0.135
5,GCAGACAGGTGAAACGAAGGTAACTCAGGGTGGC,1.42
6,ATATGCAGGTTAAGGGTCATTCAGGTTGGTTCGC,3.64
7,ATCCCTAGGTAAAGTTCAGTGAAAGATCGATAGA,1.07
8,CATACTGGGCCAAGGTCATTGATCAGTCAAAGCA,3.49
9,CGTCCAAGGTCAATGGTCAGTGAAGAGATGACGG,3.6
10,CCGACTGGGGCAAGGATACCATAACGCACAGCCA,-0.00683
11,CCTAGTTGGTAAGGAGGTCACACACCGGATATGA,3.44
12,TAGCCTAGGTAATTCAGGGGCCAGTATAGAAAGC,0.54
13,CGTCCATGGTCATAGGAGGTCAGTGAAGACAGAT,3.83
14,GGAACGAGGGCAAAGTTGATAACATCTGTCGACG,1.27
15,TCGAGTAGGTTACGAATGGGGCATTCAGCTTTCT,-0.0841
16,TCGAGTAGCTTAGTCGGGGCATTCAGCCAACATA,-0.289
17,CGAACTAGGTCATCCAGGACAGTGAATACATTGA,3.59
18,GCTAGCCGGCCATTTGGGTCACTCAATGACGGGC,1.62
19,TCATATAGGTAAACAGGTGCAAGTCCGTAAGTTA,0.672
20,CGTCCAAGGTCAAGGTAAGTGAAAGAGACTCGAA,3.97

row,Sequence,PBM binding z-score
1,CCTTACGGGTCACAAGGTTATAGCACGACGAGCG,3.26
2,ACTATTAGTTGAGACGAGGCCAACCGATAGGTTG,2.57
3,TCTTGTAAATCAAAGGTTAAGAAAGCCGAAGCCT,0.996
4,TCATATAGGTAAACAGGTGAAAGTGCGTAAGTTA,0.829
5,CGTCCAAGATCAAAGGTCAGTGAAGAGATGACGG,2.59
6,CCTGCTAGGTCAATGGTCAGCTACAGCAGCTCGC,2.19
7,AGAGACAGGTGAGTGAAGGTAACTCAGCTGGACG,1.75
8,ATCTTTAGGTAAAGTTCAGTGAAAGATCGATAGA,1.52
9,TAGCCTAGGTCATGGGCCGGTATACCACGCGAAC,3.15
10,CCTAGCAGGCCAATCTGTGTCACTCAAGGCTTGA,0.791
11,CGGACTAGGTCAAGGACAGTGAATCTCCGCACGC,2.8
12,ATCTCTAGGTAACCAAGTTCCGTGAATGCCGAAC,0.694
13,CAAACTAGGTCAAGGTCACAGTCGGTTTGTGCCA,4.67
14,CTCGAAAGGTCGGTTGAGGTAAGTATACGGATAA,4.54
15,TCTCGGAGGGCACGAAGGTCAGAGCTTTCCAGAG,2.63
16,TCATATAGGTAAAAGGTGAAAGTCGGTGTGGTAA,1.77
17,CCGACTGGGGCATAAGCTTACCATAAGCCAGCCC,-0.645
18,CCGACTGGGGCAAAGGTTACTATACTCAGTACGA,1.44
19,AGTCAAAGTTCAGGACGAGGTAACCTAAAGCACG,3.88
20,CCAGACAGGTGTAAGGTAACTCAGTCTGGTACGC,1.59
